ClpP mod = qHTS Assay for Activators of ClpP | ATP-dependent Clp protease proteolytic subunit (Bacillus subtilis (strain 168)), P80244 | purified B. subtilis ClpP, FRET peptide cleavage, 20 min | Potency, µM (doses to about 57.5 µM), for inactives: at the highest dose activity change, negative = active | 340,000 compounds, 1.9% hits | AID 651965, 2013; active = well fitted falling curve with a large enough effect; inconclusive = small, poorly fitted or top-dose-only effect; inactive = no such curve, though single readings can be large or run the other way; note: potency is the fitted concentration of half-maximal effect; the source files actives as falling curves though it sought activators and does not explain the sign; nearly all actives have a fitted effect of over 65% in size
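Purified B. subtilis ClpP, 10 microg/mL final in Tris/HCl pH8 with KCl, BSA, glycerol and Tween-20, cleaved an Abz/nitrotyrosine-quenched decapeptide. Fluorescence (ex 320, em 430) was read at 0 and 20 min at room temperature. Delta was normalized to 5.8 microM ADEP and DMSO/no-enzyme controls.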
hERG WT inh = KCNH2 (human, wildtype) channel inhibition | U2OS, BacMam KCNH2, thallium flux FluxOr; hits give low values | activity change, % at 1.84 µM | 340,000 compounds, 0.37% hits;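 active = maximum activity change below -70%; inconclusive = maximum activity change between -70% and -50%; inactive = maximum activity change above -50%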; note: % is set by controls: 0 for no effect and ±100 for the full control effect
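U2OS cells were transduced with wild-type KCNH2 virus (2.03 x 10^8 / mL) for 4 h at room temperature, then cultured overnight at 37 C. Thallium flux was read with FluxOr dye. Rate constants were normalized to DMSO controls.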
KCNH2 3.1 inh = KCNH2 3.1 (human) potassium channel inhibition; U2OS KCNH2 3.1, thallium flux FluxOr; hits give low values; activity change, % (tested at about 1.8 µM); 340,000 compounds, 0.95% hits;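 active = maximum activity change below -70%; inconclusive = maximum activity change from -70% to -50%; inactive = maximum activity change above -50%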;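 note: thallium influx rate constant from kinetic fluorescence after stimulation buffer; % is set by controls: 0 for no effect and ±100 for the full control effect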
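U2OS cells transduced with KCNH2 3.1 mutant virus (1.77 x 10^8 /mL, 4 h), plated overnight at 37 C, loaded 45 min with FluxOr dye plus Red40 quencher. Thallium flux rate constant from kinetic reads after stimulation buffer, normalised to controls.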
ALOX12 inh = inhibitors of human 12S-lipoxygenase ALOX12 | purified 12hLO, xylenol orange hydroperoxide absorbance | P18054 | 580,000 compounds, 1.1% hits | AID 1671190 | Potency, µM (titrated, usually from 108 µM), inactives show top-dose activity change, negative = inhibition, usual class: inhibitors; active = well fitted inhibition curve with a large enough effect; inconclusive = small, poorly fitted or top-dose-only effect, or another doubt; inactive = no such curve, though single readings can be large or run the other way; note: potency is the fitted concentration of half-maximal effect; % is set by controls: 0 for no effect and ±100 for the full control effect
Target sequence (P18054 whole entry, looked up): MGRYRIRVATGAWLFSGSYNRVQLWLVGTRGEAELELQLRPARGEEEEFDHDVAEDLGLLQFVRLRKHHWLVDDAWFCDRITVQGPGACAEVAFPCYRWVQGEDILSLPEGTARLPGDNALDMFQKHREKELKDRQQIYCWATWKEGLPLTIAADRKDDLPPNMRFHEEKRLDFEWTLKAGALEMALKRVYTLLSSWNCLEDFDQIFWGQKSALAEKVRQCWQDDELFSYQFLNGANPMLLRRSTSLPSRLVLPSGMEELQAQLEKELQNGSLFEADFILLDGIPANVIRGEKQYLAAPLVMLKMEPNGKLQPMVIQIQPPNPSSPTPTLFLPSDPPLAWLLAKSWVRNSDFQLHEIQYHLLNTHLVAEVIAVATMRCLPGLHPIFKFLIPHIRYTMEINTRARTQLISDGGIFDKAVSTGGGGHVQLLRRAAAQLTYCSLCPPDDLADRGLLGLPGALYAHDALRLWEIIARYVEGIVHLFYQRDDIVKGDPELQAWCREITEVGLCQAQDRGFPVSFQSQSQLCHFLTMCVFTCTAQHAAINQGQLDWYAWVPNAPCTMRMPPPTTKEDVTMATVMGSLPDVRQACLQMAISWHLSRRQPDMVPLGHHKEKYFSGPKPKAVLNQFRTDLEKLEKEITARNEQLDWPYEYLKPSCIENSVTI
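Purified human 12hLO at 150 nM in 25 mM Hepes, 0.01% Triton X-100, pH 7.0, preincubated 15 min at room temperature with compound. Reaction started with 40 uM arachidonic acid, 30 min at room temperature. Hydroperoxide measured by Fe-xylenol orange, 573/405 nm absorbance ratio.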
BCR signal inh = inhibitors of chronic active B-cell receptor signaling; ABC-DLBCL IkBa-CBG/CBR reporter, luminescence ratio, 4 h; Potency, µM (series often up to 46.1 µM), without a hit: at the top dose activity change, negative = inhibition, usual class: inhibitors; 340,000 compounds, 0.05% hits; AID 493014; active = well fitted inhibition curve with a large enough effect in the signal ratio, with a control signal flat, not every such curve was filed as active; inconclusive = small, poorly fitted or top-dose-only effect, or effect the other way, or a change in a side signal; the % refers to the signal ratio;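 note: potency is the fitted concentration of half-maximal effect; plate controls were basal doxycycline-induced cells for no effect and cells given 10 µM MG132 for full effect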
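TMD8 human ABC-DLBCL cells with doxycycline-inducible IκBα–green luciferase fusion and unfused red luciferase, in 0.5% FBS medium; compounds up to 46 uM, 4 h at 37C. Green/red luminescence ratio, filter-overlap corrected, fitted to concentration-response curves.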
LDHA block = LDHA (human) enzyme inhibition | activity change, % (values are at about 110 or 230 µM) | P00338 | AID 1347041 | purified LDHA, NADH/diaphorase-resazurin fluorescence; hits give low values | 480,000 compounds, 0.15% hits; in the data active = activity change below about -30%; inconclusive = mostly about -25% to -30%;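 note: plate controls were DMSO wells for no effect and wells without enzyme for full effect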
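Enzyme activity of human lactate dehydrogenase 5 (2 nM; 0.06 mM NADH, 0.2 mM pyruvate, 5 min, RT) is measured via a resazurin/diaphorase fluorescence readout of residual NADH.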
Numbers without * were called inactive; i = inactive; ? = inconclusive; . = no result given; ! = a repeat was not active; [ ] = dose if it differs, or a comment. Most compounds without a hit are left out; they make up all but 3% or so of the library.

SMILES	ClpP mod	hERG WT inh	KCNH2 3.1 inh	ALOX12 inh	BCR signal inh	LDHA block
Cc1ccc(C(OCC(O)CNCc2ccc(F)cc2)c2ccccc2)cc1 (stereo not given)	-2%	-79*	-106*	?	?	-6
C(=C\c1cccc2ccccc12)/c1nnc(-c2cccs2)o1	28µM*	-4	-12	6%	4%	-10
CC/C(Cc1ccccc1)=N/NC(=O)CNC(=O)c1ccc(Cl)cc1Cl	0%	-8	3	-1%	-15%	-2
C/C(=N\Nc1nc(-c2ccccc2)cs1)c1cccs1	-2%	7	0	45µM*	?	0
COc1cc2c(cc1OC)C(c1ccc(N(C)C)cc1)CC(=O)N2 (stereo not given)	10µM*	-11	.	0%	4%	12
COc1ccc(-c2nc3ccccc3nc2-c2ccccc2)cc1	.	4	-2	-22%	24%	-5
CN1C[C@@H](NC(=O)NC2CCCCC2)C[C@H]1c1nc(-c2cnccn2)no1	.	.	.	27%[176 µM]	.	.
COc1cccc(-c2nc(SCC(=O)Nc3ccc4c(c3)OCCO4)c(-c3ccc(C)cc3)[nH]2)c1	28µM*	.	.	0%	.	-6
CCCCNC(=S)N/N=C1\CC2CC=CC12 (stereo not given)	.	.	.	?	.	-2
O=C(N=C1SC2CS(=O)(=O)CC2N1c1ccc(Br)cc1F)C1CC1 (stereo not given)	0%	-156*	18	-5%	0%	0
CCCCNC(=S)NCc1ccc2c(c1)cc(C)n2C	0%	-13	-2	40µM*	?	-1
O=C(c1ccc(C(F)(F)F)cc1)C1CCCN(Cc2cccn2-c2ncccn2)C1 (stereo not given)	1%	-112*	-111*	-2%	1%	-15
O=C1C2C(c3ccccc3)=NN(c3ccccc3)C2C(=O)N1c1ccccc1 (stereo not given)	28µM*	13	-6	-9%	2%	-1
CCCN1C2CCCC1CC(NC(=O)Nc1ccc(C(C)C)cc1)C2 (stereo not given)	-3%	-10	-74*	0%	-19%	2
FC(F)(F)c1ccccc1N/N=C1/CCc2ccccc21	.	.	.	10µM*	.	-1
CCOc1ccc2nc(NCCNC(=O)C3CC3)c(C)cc2c1	40µM*	14	-6	4%[57.4 µM]	1%	-2
O=C(/C=C/c1cccc(Cl)c1Cl)c1ccc(OC(F)F)cc1	.	.	.	?	.	14
NCc1ccc(OCc2ccccc2)cc1	.	.	.	11%	.	0
O=S(=O)(c1ccc(Cl)cc1)c1nc(-c2ccccc2Br)oc1NCc1ccccc1	20µM*	.	.	-9%	.	0
CC(=O)N(c1cccc(C(F)(F)F)c1)c1nc(CSc2nnc(C3CC3)n2C2CC2)cs1	.	.	.	23%	.	5
O=C(O)c1ccccc1C(=O)/C=C/c1cccs1	.	.	.	?	.	4
CC(=O)c1cccc(S(=O)(=O)Nc2cccnc2)c1	.	-5	-1	8.9µM*	0%	-6
CC(=O)Nc1ccc2c(O)cc(S(=O)(=O)O)cc2c1	.	-2	-12	?	.	13
CCOc1ccccc1C(=O)NC1CCN(c2cc(C(F)(F)F)nc(C)n2)CC1	.	.	.	8%	.	.
CCn1cc(-c2ccccc2)cc1C(=O)NC(C)c1cccnc1 (stereo not given)	.	.	.	39%	.	.
SMILES	ClpP mod	hERG WT inh	KCNH2 3.1 inh	ALOX12 inh	BCR signal inh	LDHA block
Cc1ccc(-c2ccccc2NC(=O)C2C3C=CC(C3)C2C(=O)O)o1 (stereo not given)	25µM*	-11	3	13%	-1%	0
CSc1ccc(CN2CCC(CO)(CCOc3ccccc3)CC2)cc1	1%	-110*	-100*	2%	-6%	1
Oc1ccc(CN2CC(CNc3ccccc3)C3(C2)CN(c2ccccc2)C3)cc1 (stereo not given)	.	.	.	63µM*	.	.
Cc1ccc(OC(=O)N(C)C[C@@H]2OCc3cn(nn3)CCCC(=O)N([C@@H](C)CO)C[C@H]2C)cc1	-1%	18	-70*	-10%	.	-6
O=C(O)CCC(=O)Nc1sc2c(c1C(=O)Nc1ccccc1)CCCCC2	0%	-1	7	14µM*!	18%	-1
CN1CCN(C(=O)c2cnn(-c3ccccc3)c2NC(=O)c2ccc(Br)cc2)CC1	-3%	-79*	-76*	?	.	-3
O=C1CC(c2ccc(O)cc2)Oc2cc(O)cc(O)c21 (stereo not given)	-1%	-1	24	?	-2%	-6
Cc1nn(CC(=O)N(Cc2ccccc2)C2CC2)c(=O)c2ccccc12	.	.	.	-17%	.	-6
COc1ccc(-c2nc(CSCC(=O)NCc3cccnc3)c(C)o2)cc1OC	.	.	.	27%	.	2
Cc1ccc2nc(-c3ccc(O)c(O)c3)cn2c1	.	14	?	18µM*	?	23
CCN(CC)CC(C)(C)NS(=O)(=O)c1ccccc1	.	.	.	-23%	.	5
CC(C)(C)NC(=O)c1cccc(NC(=O)Cc2cccs2)c1	35µM*	3	-8	-11%	7%	0
Cc1c(Cl)cccc1NC(=S)NCCc1ccccn1	.	8	-8	0%	-7%	-7
CCCCC(=O)Nc1ccc(C(=O)NNC(=O)CCc2ccccc2)cc1	-16%	12	-5	1%	0%	-14
COc1cc2[nH]c(=O)n(Cc3ccc(C(=O)N4CCN(c5cc(Cl)ccc5C)CC4)cc3)c(=O)c2cc1OC	-8%	.	.	-7%	.	-11
Cn1c(=N)c(S(=O)(=O)c2ccccc2)cc2c(=O)n3ccccc3nc21	7.9µM*	-1	-4	0%	10%	0
CCCCn1c(=O)n(CC(=O)Nc2cccc(Cl)c2)c(=O)c2c1ncn2CCC(C)C	.	.	.	1%	.	5
CCCOC(=O)c1ccc(Nc2nc(C(=O)OCC)nc3ccccc23)cc1	.	.	.	42%	.	-34*
Cc1ccc(C(=O)N2CCC3(CC2)NC(=O)N(c2cccc(F)c2)N3)s1	.	.	.	-70%	.	.
CCCn1c(=O)c2c(nc(-n3nc(C)c(C)c3C)n2CC)n(C)c1=O	.	.	.	?	.	0
CC(C)=NNC(=O)c1ccccc1	.	.	.	39%	.	-6
Cc1ccc2c(c1)[nH]c1c(=O)n(Cc3ccccn3)cnc12	32µM*	-11	3	11%	8%	-5
NC(=O)COc1ccc(/C=N\NC(=O)c2ccc(-c3ccccc3)cc2)cc1	10µM*	10	.	-1%	2%	-10
